# PPARg SRC1 recr: PPARgamma agonists recruiting SRC-1 coactivator, primary screen, biochemical. PPARgamma-SRC-1 coactivator recruitment biochemical assay. Peroxisome proliferator-activated receptor gamma (Homo sapiens), P37231. actives 0.41% (n = 200,000). activation, % at 8 µM. AID 631, 2007; in the data active = activation above about 19%;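 also: 0% = DMSO and 100% = reference agonist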
# Target sequence (P37231 whole entry, looked up): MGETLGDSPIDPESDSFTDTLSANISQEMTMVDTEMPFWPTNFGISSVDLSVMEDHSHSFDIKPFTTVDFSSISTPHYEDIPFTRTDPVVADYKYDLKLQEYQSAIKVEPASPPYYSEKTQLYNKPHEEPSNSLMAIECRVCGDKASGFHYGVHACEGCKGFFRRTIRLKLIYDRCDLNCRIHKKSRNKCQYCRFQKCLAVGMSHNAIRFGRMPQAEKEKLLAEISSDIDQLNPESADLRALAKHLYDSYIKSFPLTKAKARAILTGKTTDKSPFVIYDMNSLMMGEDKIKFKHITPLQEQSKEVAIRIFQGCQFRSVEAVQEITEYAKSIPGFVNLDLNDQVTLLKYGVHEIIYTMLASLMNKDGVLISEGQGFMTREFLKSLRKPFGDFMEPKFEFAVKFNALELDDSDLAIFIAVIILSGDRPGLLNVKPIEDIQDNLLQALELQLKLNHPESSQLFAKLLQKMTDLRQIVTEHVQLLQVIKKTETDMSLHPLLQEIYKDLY
# PPARg SRC-2 ag: agonists of PPARg-SRC-2 recruitment, primary screen, biochemical, HTS. Peroxisome proliferator-activated receptor gamma (Homo sapiens), P37231. PPARgamma LBD-SRC-2 recruitment. activation, % at 8 µM. actives 0.34% (n = 200,000). AID 1032, 2008; in the data active = activation above about 22%;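 also: 0% = vehicle and 100% = reference agonist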
# PPARg SRC3 recr: PPARgamma agonists recruiting SRC-3 coactivator, primary screen, biochemical; biochemical PPARgamma/SRC-3 coactivator recruitment assay; activation, % at 8 µM; actives 0.26% (n = 200,000); in the data active = activation above about 23%;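 also: 0% = DMSO and 100% = reference agonist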
# SRC1 TRFRET art: TR-FRET detection interference compounds, primary screen, artefact control for PPARgamma SRC-1 recruitment agonists, biochemical, TR-FRET emission ratio; actives 0.34% (n = 99,000); TR-FRET ratio at 8 µM; AID 1051, 2008; TR-FRET detection artefact counter-screen; active compounds read high; in the data active = TR-FRET ratio above about 2300
# TR-FRET SRC-2 ct: TR-FRET signal artefacts, primary screen, artefact control for PPARgamma SRC-2 agonist project, biochemical | AID 1049, 2008 | TR-FRET ratio at 8 µM | TR-FRET artefact counter-screen; active compounds read high | actives 0.4% (n = 200,000)
# SRC3 TRFRET art: TR-FRET detection interference compounds, artefact control for PPARgamma SRC-3 recruitment agonists, biochemical, TR-FRET ratio; TR-FRET artefact counter-screen, PPARgamma/SRC-3 format; active compounds read high; actives 0.39% (n = 99,000); TR-FRET ratio at 8 µM
# * hit, by the source's call; x = no result shown. Sampled rows, rich in hits. Any-hit rate of the full collection: about 0.9%. Rule as the data show it, unless noted: active = TR-FRET ratio above about 2000; inactive = the rest.
SMILES,PPARg SRC1 recr,PPARg SRC-2 ag,PPARg SRC3 recr,SRC1 TRFRET art,TR-FRET SRC-2 ct,SRC3 TRFRET art
C=CCOC(=O)C1=C[C@@H](c2ccc3c(c2)OCO3)C[C@@H](OCc2ccc(CO)cc2)O1,15,14,6,1950,1526,1703
CC(=O)CSc1ccc(-c2nc3cc(C)c(C)cc3[nH]2)cn1,-2,0,0,1783,1502,1677
CCCN1CCN(C(=O)Cn2cnc3ccc(S(=O)(=O)N4CCC(C)CC4)cc3c2=O)CC1,7,2,4,1877,1674,1687
COc1cc(-c2nc3ccccn3c2/N=C/c2ccc(F)cc2)ccc1O,10,1,3,2014,1636,1737
CCOc1ccc(S(=O)(=O)c2c(C(=O)c3ccccc3)cnc3cc4c(cc23)OCCO4)cc1,7,-4,-6,2111,1938,2180*
CC(=O)C1=C(O)C(=O)N(CCc2c[nH]c3ccccc23)C1c1cccc(O)c1 (configuration not stated),-6,-1,-3,x,1589,x
Cn1c(N)c(C(=O)c2ccc(Cl)cc2)c(=O)n(C)c1=O,-2,11,3,1960,1575,1739
C=COC(=O)CSc1nc(-c2cccs2)ccc1C#N,17,19,9,x,2052*,x
Clc1cccc2sc(N3CCN(c4ccccc4)CC3)nc12,1,28*,-1,2030,1671,1618
Cc1cc(Cl)ccc1Oc1ncnc2oc(-c3ccccc3)cc12,5,10,62*,x,1479,x
Cc1ccc(OC/C(O)=C(\C#N)c2nc3ccccc3s2)cc1,-1,2,-4,1627,1565,1383
CC1CC(C(F)(F)F)n2nc(C(=O)O)cc2N1 (configuration not stated),-5,0,-15,x,1390,x
COc1ccc(-n2nc(C(=O)NCC(=O)Nc3ccccn3)c3ccccc3c2=O)cc1Cl,23*,4,1,x,1766,x
Cc1cc2nc(-c3ccc(SCC(=O)Nc4ccc(S(=O)(=O)NC5CC5)cc4)nc3)[nH]c2cc1C,13,10,3,2422*,2456*,3182*
COc1ccc(C2CC(=O)c3c([nH]c(C(=O)OC(C)C)c3C)C2)cc1OC (configuration not stated),-2,-3,32*,1581,1553,3447*
CCCCNC(=O)/C(=C/c1ccccc1)NC(C)=O,3,4,5,1563,1586,1899
O=C(c1ccccc1)c1nn(-c2ccccc2)c2nnc(Cc3ccccc3)c(=O)n12,6,14,7,x,2100*,x
Cc1cc(C)nc(/N=c2/ssnc2Cl)c1,9,-4,28*,x,1451,x
CCCC(=O)c1c(NCCO)cc(C)oc1=O,-4,-10,-4,1645,1335,1403
CCOc1ccc2cc(C#N)c(SCC(=O)NC(C)CC)nc2c1 (configuration not stated),32*,16,0,x,1580,x
CCCc1cc(=O)[nH]c(Nc2ccc3c(c2)OCCO3)n1,4,1,7,2031,1573,1639
COc1cccc(-c2nc3sc4c(c3c(=O)[nH]2)CCCCC4)c1,-2,5,-1,1707,1580,1643
CC(=O)c1cc(NC(=O)c2cccc(C(F)(F)F)c2)c(=O)oc1/C=C/N(C)C,6,-4,-7,x,1377,x
O=C(NCCc1c[nH]c2ccccc12)C(=O)NCC1OCCCN1S(=O)(=O)c1cccs1 (configuration not stated),7,4,9,1950,1541,1548
Cc1cc2nc(-c3ccc(SCc4ccc(C#N)cc4)nc3)[nH]c2cc1C,5,12,10,x,2209*,x
SMILES,PPARg SRC1 recr,PPARg SRC-2 ag,PPARg SRC3 recr,SRC1 TRFRET art,TR-FRET SRC-2 ct,SRC3 TRFRET art
N#Cc1c(-c2ccccc2Cl)cc(-c2ccccc2)nc1Br,-2,6,6,1792,1773,2059*
c1ccc2sc(N3CCOCC3)nc2c1,6,9,-1,x,1698,x
Cc1nn(-c2ccccn2)c2c1-c1nc(N)ncc1CC2,1,0,10,x,1459,x
COc1ccc(NC(=O)COC(=O)c2cccc(S(=O)(=O)N(C)C)c2)cc1,24*,-3,2,2141,1513,1754
Cc1cc(C(=O)N/N=C/c2ccc(O)c([N+](=O)[O-])c2)n[nH]1,4,9,8,2220,1578,1716
CC(C)C1CC(C(F)(F)F)n2nc(C(=O)O)cc2N1 (configuration not stated),5,17,2,1719,2157*,1729
Cc1nc(N2CCCCC2C)c2c(C)c(C(=O)Nc3cccc(C(F)(F)F)c3)sc2n1 (configuration not stated),13,8,4,2035,1633,1608
Cc1nc(SCC(=O)Nc2ccc(F)cc2)c2oc3ccccc3c2n1,30*,2,4,x,1446,x
O=C(Cc1ccccc1)NCc1ccc2c(c1)OCO2,0,-1,-6,x,1270,x
O=C(CSCc1cccc(Cl)c1)N1CCN(Cc2ccc3c(c2)OCO3)CC1,3,1,1,x,1588,x
COc1ccc(/C(N)=N/OC(=O)Cc2ccc(OC)c(OC)c2)cc1,-5,-1,7,x,1640,x
O=C(Nc1nc2c(s1)CN(Cc1ccccc1)CC2)c1c(F)cccc1F,5,2,-1,1699,1692,1606
COc1cc2[nH]c(=S)n(NC(=O)c3ccccc3)c(=O)c2cc1OC,16,20,20,x,2013*,x
CCCNC(=O)C(CC)NS(=O)(=O)c1ccc(OC)cc1 (configuration not stated),7,13,44*,x,1497,x
O=C(O)C1CCN(S(=O)(=O)/C=C/c2ccccc2)CC1,3,7,13,x,1595,x
Cc1cc(C)n2nc(SCC(=O)c3cc(C)n(CC4CCCO4)c3C)nc2n1 (configuration not stated),-1,7,0,2015,1604,1680
Brc1ccc(-c2csc(N/N=C/c3ccco3)n2)cc1,3,22*,1,1707,1757,1608
O=C(c1ccccc1)c1cnc(-c2ccc(Cl)cc2)s1,29*,-6,-1,x,1816,x
CC1C(Br)C(=O)NC(=O)N1Cc1ccccc1 (configuration not stated),21*,2,2,1910,1461,1625
COc1ccc(C(=O)NCc2ccc3c(c2)cc(C)n3C)cc1,-3,3,2,1948,1490,1480
Cc1ccc2c(C(=O)N3CCN(c4ccccc4)CC3)cc(-c3cccnc3)nc2c1C,13,2,-1,2369*,1394,1604
CCn1cc(S(=O)(=O)Nc2ccccc2C(F)(F)F)cn1,9,23*,2,1890,1708,1619
